Paper PMC7819943, “Rice protein-binding microarrays: a tool to detect cis-acting elements near promoter regions in rice”
Whole data set: some 68,000 sequences, median “fluorescence intensity (a.u.)” near 9,100, cut for the highest 2% near 16,000. The entries come from a sample that favours the highest values as a whole.

Each sequence was assayed against OsWRKY34 (Oryza sativa, UniProt Q0JBA9 1-250) (assay: protein-binding microarray (RPBM); PBS, 2% BSA, 51.3 ng/ul salmon testes DNA, 50 uM zinc acetate, 200 nM TF, 25 C, 1 h; high values mean tight binding). Conditions: protein: recombinant; tags: N-terminal polyhistidine and DsRed monomer fusion (pET32a); label: CyDye5-dUTP incorporated in the synthesized complementary strand; 3' TTTTT single-stranded linker to array surface; dsDNA, one strand shown.
OsWRKY34, sequence (Q0JBA9 entry or part of it): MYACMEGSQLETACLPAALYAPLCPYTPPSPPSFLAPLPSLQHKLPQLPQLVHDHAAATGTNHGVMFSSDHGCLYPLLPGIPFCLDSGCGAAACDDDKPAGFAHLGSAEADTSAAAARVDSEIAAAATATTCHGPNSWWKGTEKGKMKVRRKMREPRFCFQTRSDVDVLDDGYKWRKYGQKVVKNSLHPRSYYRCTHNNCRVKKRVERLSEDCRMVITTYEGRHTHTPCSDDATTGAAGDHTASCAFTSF
Outline: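 For the binding signal, per-feature fluorescence intensity was read in arbitrary units on an Axon 4000B scanner. Before scanning, a 2% BSA-blocked custom Agilent array made double-stranded with Cy5-dUTP was washed after 1 h at 25 °C with 200 nM protein and 50 µM zinc acetate. The proteins were Ni–NTA-purified transcription factors with N-terminal polyhistidine and DsRed fusions, expressed in E. coli BL21-CodonPlus.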

Sequence	binding signal
TGTGTACTATTTTTTCTACCGTTGGATACAAATATGAGGGCGGAGTCACCTAGTGCAG	8510 fluorescence intensity (a.u.)
TGAACTCCTAATACTGTCCTACCACTTCTACATGTCTTCTCGGAGTCACCTAGTGCAG	11300 fluorescence intensity (a.u.)
CGCGCCGCCCGCCGTCCCCATGCCACCGCGCTGCCCGCCGCGGAGTCACCTAGTGCAG	10200 fluorescence intensity (a.u.)
ATTATCCTGATCAAAATTCCCGCAATTCCTTAACACATGTCGGAGTCACCTAGTGCAG	10200 fluorescence intensity (a.u.)
CGGGGAGTCGTTGCTGTTCTTGTTCTTGGTCGAGGTTGAGCGGAGTCACCTAGTGCAG	14500 fluorescence intensity (a.u.)
AAGTTTAATTTGTTATTTTTATTTTTATACGTCATCTTTTCGGAGTCACCTAGTGCAG	9760 fluorescence intensity (a.u.)
CGTTTTTTAATAGATGACGCCGTTGACTTTTTCTCACATGCGGAGTCACCTAGTGCAG	31400 fluorescence intensity (a.u.)
TGGTACTGCGTGCGGTGGGGTAGGAGTAGGAGGTTTCTTTCGGAGTCACCTAGTGCAG	16600 fluorescence intensity (a.u.)
TTTGGTTACCGCATTTTTGTGTTCTTCTGTGCAGTTTAGCCGGAGTCACCTAGTGCAG	8150 fluorescence intensity (a.u.)
AGGTCGACGTGTATATGTTCGTCTTTCATATCTCTGCTCTCGGAGTCACCTAGTGCAG	9640 fluorescence intensity (a.u.)
ACCCACCACAACCAGTGATCAGACACCACCTACCGCGCGCCGGAGTCACCTAGTGCAG	8330 fluorescence intensity (a.u.)
AACTCACTCTCGCGTTCGCGTCGTCTCCGGCCTTTTCTTGCGGAGTCACCTAGTGCAG	8870 fluorescence intensity (a.u.)
AGAGGTGGAAGGGGATGGGGAGAAAAAAAAGGAGAGGGGACGGAGTCACCTAGTGCAG	8410 fluorescence intensity (a.u.)
CCTGTGTGTTGGTGCTGTCGGTATGTGGGTGGTGGTATTTCGGAGTCACCTAGTGCAG	14600 fluorescence intensity (a.u.)
TCTTCTTTTGTTGTCTTCTGCTATCCAATCTCTTGTCAAACGGAGTCACCTAGTGCAG	10500 fluorescence intensity (a.u.)
CAAATTATGAGCCTGTTCACTTTGATGCTCTTTTCAACCACGGAGTCACCTAGTGCAG	8320 fluorescence intensity (a.u.)
AGTTAATCCTTGTTAAACTTTGGTTTCAAAACAATTTCCCCGGAGTCACCTAGTGCAG	65500 fluorescence intensity (a.u.)
CCGTGGTGGTACGCGCGCGCTGCGTACGTTTTTTTTTCTTCGGAGTCACCTAGTGCAG	9450 fluorescence intensity (a.u.)
TGGCGAGGAGGTGGTGGTGGTTGTGGTGGGTGCGGCCATGCGGAGTCACCTAGTGCAG	12100 fluorescence intensity (a.u.)
GAAAAATTGTCCCTTTTTATTTGGGAGGGGAGGGAGGAGGCGGAGTCACCTAGTGCAG	17100 fluorescence intensity (a.u.)
GTGTAACTTGTTTTGCTAGGGTTTTTGATTGCTTTTTACTCGGAGTCACCTAGTGCAG	12000 fluorescence intensity (a.u.)
GTTCCCAACGGTCACCTCGTCGTCGTTGCCAAATCTGCCACGGAGTCACCTAGTGCAG	8670 fluorescence intensity (a.u.)

Sequence	binding signal
GATTCATCTTGCCCTCAAAGTTTCCTGCTTTGTTTGATCACGGAGTCACCTAGTGCAG	9520 fluorescence intensity (a.u.)
GTCTTCCCCTAGCGCCGCCGCCTCCACCTCCGCCGCCGTCCGGAGTCACCTAGTGCAG	8700 fluorescence intensity (a.u.)
CCTCTTTATTCCATTAGCTTTTTTCATCTTCTGCTCCATCCGGAGTCACCTAGTGCAG	10500 fluorescence intensity (a.u.)
ATTTTGACTTTTTCTTGTACTGTTTGACCATTCATCTTATCGGAGTCACCTAGTGCAG	16200 fluorescence intensity (a.u.)
GGCTCGTCGGAGTAGGGGCGCTCGGGGTATGGGGCTCGGCCGGAGTCACCTAGTGCAG	20400 fluorescence intensity (a.u.)
ACCACTCCACGCGCCTATATCACCACACGTCACGCTTCCACGGAGTCACCTAGTGCAG	16700 fluorescence intensity (a.u.)
GGAGGGGTTGGAAAAATTCGGTGTTCGTGGCCGCCTTCACCGGAGTCACCTAGTGCAG	13400 fluorescence intensity (a.u.)
GCCCACCATTTCCCCAAACATTTCCACACATTCCTACAATCGGAGTCACCTAGTGCAG	13600 fluorescence intensity (a.u.)
TACTGTTGCTGCTAGTTCACCATTTGCGCATTTCCTCTTCCGGAGTCACCTAGTGCAG	11700 fluorescence intensity (a.u.)
ATACCCGTCTTTTCCTTCCCTTTCATCAATTGCCTCTTGTCGGAGTCACCTAGTGCAG	11500 fluorescence intensity (a.u.)
GGTTCAAATTAACTTTTCAATCTTGGCTGTGTTTGGATCCCGGAGTCACCTAGTGCAG	9630 fluorescence intensity (a.u.)
CCTCCGTCCCTAAATATTCGACGCCGTTGACTTTTTTAAACGGAGTCACCTAGTGCAG	21700 fluorescence intensity (a.u.)
GGTGGGCTATAAATATAGTTGGGGAGGGGAGGGAAGACCCCGGAGTCACCTAGTGCAG	16700 fluorescence intensity (a.u.)
CTACTACTCTTTTCTCAGAGCTAGTGAGGGGCGGGCGGGCCGGAGTCACCTAGTGCAG	17500 fluorescence intensity (a.u.)
CACCACCGTGCACTTCACAATTCACACTACTCCTTCAGATCGGAGTCACCTAGTGCAG	8340 fluorescence intensity (a.u.)
AAATTTGTTATTTTTGTTTCGAATTATATAATTCGAATTTCGGAGTCACCTAGTGCAG	9450 fluorescence intensity (a.u.)
CGGTGTACTACTTTTATATATGCAAACCTTTATTGCCTGACGGAGTCACCTAGTGCAG	10300 fluorescence intensity (a.u.)
ATATTATAAGTTGTTTTGACTTTTTGCTAGTCAAACTTATCGGAGTCACCTAGTGCAG	14200 fluorescence intensity (a.u.)
GGCGGCGGCGGCGGCGGAGGTTGGGAAGGAGAGGGAGGGGCGGAGTCACCTAGTGCAG	11800 fluorescence intensity (a.u.)
AACTCATCTGACAGTGATCCATCGTCCTTTTTCTTTGACTCGGAGTCACCTAGTGCAG	10100 fluorescence intensity (a.u.)
CTTATTTAGTTGGGGAAAATTTTTGGGTTTGTTTGTCACACGGAGTCACCTAGTGCAG	11600 fluorescence intensity (a.u.)
